Compound activity deposited in PubChem by National Center for Advancing Translational Sciences (NCATS).
Compounds with a hit are over-represented: about 10% of the library has one in this group of screens.
NIH3T3 tox: kills NIH 3T3 cells; 4.3% of 94,000 active; Potency, µM (top dose mostly 96.7 µM), inactives show at the top dose activity change, negative = cytotoxicity, hits mostly inhibitors; AID 1345082; NIH 3T3 viability, CellTiter-Glo ATP luminescence, 48-72 h; further: nearly all actives have a fitted effect of over 55% in size
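First NIH 3T3 cells are plated at 400 cells/well; next compound is pinned in; then plates incubate 48 or 72 hr at 37 °C; finally CellTiter-Glo is added and luminescence read after 10 min.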
GPT2 inhibitor: inhibitors of human GPT2 alanine aminotransferase. Potency, µM (series often up to 57.7 µM), for inactives: at the highest dose activity change, negative = inhibition, actives largely listed as inhibitors. Q8TD30. AID 1671188. Recombinant GPT2, coupled pyruvate oxidase/HRP Amplex Red fluorescence. 0.25% of 100,000 active; further: nearly all actives have a fitted effect of over 60% in size
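Recombinant GPT2 (10ng/uL) with 250uM a-KG and 2mM L-alanine, 30 min at room temperature, in HEPES pH 7.5 buffer. Pyruvate detected by pyruvate oxidase/HRP/Amplex Red fluorescence after 30 min in the dark; AOA (50uM) as positive control.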
hNpr1 antagonist: blocks ANP-stimulated signaling of human Npr1 receptor | HEK293 hNpr1 GloSensor cGMP, ANP-stimulated luminescence | Potency, µM (titrated, usually from 46.3 µM), without a hit: top-dose activity change, negative = inhibition, actives largely listed as inhibitors | 1.6% of 76,000 active | AID 1347048; calls by dose curve; further: nearly all actives have a fitted effect of over 60% in size
Target sequence (P16066 whole entry, looked up): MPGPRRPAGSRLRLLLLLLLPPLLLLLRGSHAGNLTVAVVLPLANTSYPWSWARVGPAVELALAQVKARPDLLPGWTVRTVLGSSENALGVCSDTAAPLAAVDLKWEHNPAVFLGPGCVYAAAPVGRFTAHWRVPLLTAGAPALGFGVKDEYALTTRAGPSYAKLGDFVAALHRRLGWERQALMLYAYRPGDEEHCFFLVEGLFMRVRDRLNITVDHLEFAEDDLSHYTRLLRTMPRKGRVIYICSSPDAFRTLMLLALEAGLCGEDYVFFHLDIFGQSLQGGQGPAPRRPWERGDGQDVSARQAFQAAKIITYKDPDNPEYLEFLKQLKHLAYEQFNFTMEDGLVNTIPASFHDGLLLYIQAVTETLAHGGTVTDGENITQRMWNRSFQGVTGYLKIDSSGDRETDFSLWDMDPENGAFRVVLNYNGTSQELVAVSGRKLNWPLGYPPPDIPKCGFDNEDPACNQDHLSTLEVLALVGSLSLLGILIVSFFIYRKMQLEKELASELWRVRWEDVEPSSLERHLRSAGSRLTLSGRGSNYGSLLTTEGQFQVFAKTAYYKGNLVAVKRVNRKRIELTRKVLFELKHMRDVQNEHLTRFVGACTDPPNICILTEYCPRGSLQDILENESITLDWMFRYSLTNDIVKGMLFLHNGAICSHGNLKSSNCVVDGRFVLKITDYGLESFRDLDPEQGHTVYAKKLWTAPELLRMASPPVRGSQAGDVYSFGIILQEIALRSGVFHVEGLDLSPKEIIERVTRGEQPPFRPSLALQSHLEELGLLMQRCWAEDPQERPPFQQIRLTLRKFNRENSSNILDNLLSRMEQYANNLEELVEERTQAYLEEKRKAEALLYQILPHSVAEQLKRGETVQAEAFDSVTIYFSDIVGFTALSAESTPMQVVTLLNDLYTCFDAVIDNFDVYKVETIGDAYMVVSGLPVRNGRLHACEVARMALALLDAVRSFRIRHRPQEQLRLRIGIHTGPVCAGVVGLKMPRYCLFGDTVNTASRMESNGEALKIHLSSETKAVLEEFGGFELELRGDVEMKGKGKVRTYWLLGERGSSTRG
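Compound pre-incubated 30 min at room temperature on GloSensor-loaded HEK293 cells stably carrying hNpr1 and the pGS-40F cGMP biosensor. Stimulation uses hNppA at 0.1 nM final; luminescence is taken at baseline and 20 min post-agonist.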
Luciferase inh: inhibitors of firefly (Photinus pyralis) luciferase; purified P. pyralis luciferase, luminescence, biochemical; P08659; Potency, µM (top dose mostly 115 µM), most hits filed as inhibitors; 2.5% of 76,000 active; further: nearly all actives have a fitted effect of over 65% in size
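Cell-free enzyme assay, 10nM P. pyralis luciferase, luciferin and ATP each at 10uM. Inhibition profiled over a 6-point titration, read as luminescence.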
HEK cytotox: HEK 293 cell cytotoxicity. AID 1345083. 6.6% of 94,000 active. HEK 293 viability, ATP luminescence (CellTiter-Glo), 48-72 h. Potency, µM (titrated, usually from 115 µM), inactives show at the top dose activity change, negative = cytotoxicity, hits mostly inhibitors; further: nearly all actives have a fitted effect of over 60% in size
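Cytotoxicity was scored by loss of ATP-coupled luminescence (CellTiter-Glo) in HEK 293 cells. Compound treatment ran 48 or 72 hr at 37 degree Celsius, 5% CO2, 95% humidity.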
Starred values were filed as active, the others as inactive; i = inactive; u = inconclusive; x = not tested or not shown; [ ] = remark or other dose. Unless noted, the call rests on the fitted dose curve; in most records, active means well fitted curve in the direction sought with a large enough effect; inconclusive means small, poorly fitted or top-dose-only effect, or another doubt; inactive means no such curve, though single readings can be large; an effect the other way counts as inactive or inconclusive. On the % scale 0 is the no-effect control and ±100 the full control effect; potency means the concentration at half of the fitted maximal effect.

SMILES	NIH3T3 tox	GPT2 inhibitor	hNpr1 antagonist	Luciferase inh	HEK cytotox
Cc1csc(NC(=O)c2cnc3c(c2)N([S+](=O)([O-])c2cccnc2)CCC3)n1	100µM*	-10.2%[88.5 µM]	6.0%[70.6 µM]	i	-12.9%[172 µM]
Cc1nn(C)c(=O)n1C1CCN(C(=O)Nc2ccc3c(c2)OCCO3)CC1	-0.5%	2.0%	x	x	i
C=CCc1ccccc1OCCN(C)Cc1cc2ccc(F)cc2[nH]c1=O	35.5µM*	-22.3%[11.5 µM]	u	i	44.7µM*
O=C(O)c1ccccc1C(=O)N1C[C@@H]2C[C@H]1C(=O)N(CC1CC1)c1ccccc1O2	i	-5.5%[88.5 µM]	-0.6%[70.6 µM]	i	2.5%[172 µM]
CN1c2cc(C(=O)Nc3cccc(F)c3)ccc2C(=O)N2CCCCC21 (centres undefined)	-22.2%	i	-22.8%	25.1µM*	u
Cc1ccc(-c2cccc(CN3CCCC(NC(=O)Cc4cccc(Cl)c4)C3)c2)cc1Cl (centres undefined)	-13.9%	i	x	x	i
O=C(NC1CCCCC1)N1Cc2[nH]cnc2C[C@H]1c1nc(-c2ccccc2)no1	28.2µM*	3.2%[88.5 µM]	-15.7%[70.6 µM]	44.7µM*	u
Cc1cccc(-c2cccc(CN3CCC(NC(=O)c4ccncc4)CC3)c2)c1	31.6µM*	-7.7%	x	x	31.6µM*
O=C1COc2ccc(-c3cccc(O)c3)nc2CN1Cc1ccc(C(F)(F)F)cc1	u	-3.1%[88.5 µM]	-17.7%[70.6 µM]	i	u
Cc1nn(C)c(C)c1S(=O)(=O)N1CCCC(CO)(Cc2ccccc2)C1 (centres undefined)	-27.0%	u	1.4%	i	-19.8%
O=C(c1cccc(F)c1)N1CCC(Cc2nc(C3CCOCC3)no2)CC1	u	i	u	i	u
CO[C@H]1C(=O)N(C(C)C)[C@H]1C1CCN(C(=O)c2ccc(Cn3nc(C)cc3C)o2)CC1	-5.5%	1.7%	-0.2%	u	-15.3%
CN(C)[C@@H]1CN(C(=O)c2ccccc2)CC[C@]1(O)c1ccccc1	i	-3.2%	4.4%	i	-2.9%
COCc1noc([C@@H]2CN(C(=O)C3CCCCCC3)C[C@H]2CO)n1	2.7%	i	0.0%	i	4.1%
Cc1ccc(NC2=N[C@H]3[C@@H](O)[C@H](O)C[C@H](C(=O)N(C)Cc4ccccc4)[C@H]3S2)cc1	-0.6%[174 µM]	u	-3.3%[70.6 µM]	31.6µM*	3.4%[172 µM]
O=C(CNC(=O)c1ccc(-c2cnc3ccccc3c2)cc1)NCc1ccc2c(c1)OCO2	-25.6%	x	x	x	50.1µM*
COc1ccc(CN2Cc3[nH]cnc3C[C@H]2C(=O)N2CCC(Cc3ccccc3)CC2)cc1	17.8µM*	3.4%	-12.4%	i	79.4µM*
COc1ccc(-c2cc(N3CCCC(NC(=O)c4cccc(C#N)c4)C3)n[nH]2)cc1 (centres undefined)	u	i	-16.2%	20µM*	u
COc1cccc(C(=O)N2CCC[C@@H]2C(=O)N2CCC(N3CCOC3=O)CC2)c1	-2.2%	-23.4%	x	x	i
CN(C)CCCn1cnc2cc(NC(=O)C[C@H]3NC(=O)c4ccccc4NC3=O)ccc21	i	i	-1.3%	i	10.3%
O=C1NC(=NC2CCCC2)C2(CCN(CC3CCCCC3)CC2)N1c1cc(F)cc(F)c1	-12.9%	i	x	x	-22.9%
CN(Cc1ccccc1)C(=O)C[C@@H]1CCNC[C@@H]1Cc1cc(CC2CCCCC2)on1	44.7µM*	-2.4%[88.5 µM]	u	i	28.2µM*
COc1ccccc1C(=O)N1CCN(c2nccc(Nc3ccccc3F)n2)CC1	u	0.1%	x	x	u
Cc1n[nH]c(C)c1CNC(=O)c1ccc(CC2CCN(S(C)(=O)=O)CC2)cc1	u	-21.6%	u	i	u
CC(=O)N1C[C@H](NC(=O)c2cccc(C)c2Cl)[C@@H](C(C)C)C1	i	u	15.1%	i	-0.7%
SMILES	NIH3T3 tox	GPT2 inhibitor	hNpr1 antagonist	Luciferase inh	HEK cytotox
COCCNC(=O)c1cc(C2CC2)nc2c1c(C1CCCN1)nn2-c1ccccc1 (centres undefined)	u	-2.0%	x	x	79.4µM*
COc1ccc(-c2cc(N3CCCN(C(=O)c4ccc(C)c(C)c4)CC3)n[nH]2)cc1	u	u	-0.3%	i	44.7µM*
CN(C)c1ncc2c(n1)C(C)(C(=O)Nc1ccccc1F)CCC2 (centres undefined)	u	-21.3%[88.5 µM]	-11.9%[70.6 µM]	i	100µM*
COc1ccc(CCC(=O)N2CCC(Cc3nc(-c4cnccn4)no3)CC2)cc1	3.2%	3.0%	-10.6%	i	-2.3%
COc1ccc(CCC(=O)N2CCC(N3CC4CC(C3)[C@H]3CCCC(=O)N3C4)CC2)cc1 (some centres undefined)	i	3.7%	1.4%	i	10.7%
Cn1ncc2c(C(=O)NCc3ccc(Cl)cc3)cc(-c3cccc(F)c3)nc21	31.6µM*	x	x	x	39.8µM*
COc1ccc(CNC(=O)N2CCCCC2c2nc(-c3ccncc3)n[nH]2)cc1 (centres undefined)	-10.9%	i	-5.4%	i	-2.8%
O=C(c1ccc2ccccc2n1)N1CCC(n2cc(-c3nc(-c4ccccc4)no3)nn2)C1 (centres undefined)	u	-5.8%	u	28.2µM*	u
O=C(NCCN1CCOCC1)c1ccc2c(c1)CC(=O)N2Cc1cccc(F)c1	-19.5%	-6.1%	-3.2%	u	-5.1%
Cc1noc(C)c1-c1cc2c(cc(C)n2CCN(C)C)c(-c2ccccc2)n1	22.4µM*	-3.5%[88.5 µM]	0.5%[70.6 µM]	i	u
Cc1ccc(-c2cc(C(=O)NCc3ccc(F)cc3)c3cnn(C)c3n2)cc1	u	i	x	x	u
N#Cc1ccc(CN2C[C@@H](COCC(N)=O)[C@H](c3ccncc3)C2)cc1	-14.8%	-5.0%	-10.9%	i	89.1µM*
CC1=NS(=O)(=O)N(C)C=C1C(=O)OCc1nc(-c2ccccc2)no1	-24.0%	i	-9.1%	i	u
COc1ccc(-c2nn(-c3ccccc3C)cc2CN2CCCC(C)(O)C2)cc1F (centres undefined)	-0.1%	-22.2%	1.3%	i	u
Clc1ccc(-c2ccc(CN3CC[C@H]4CC[C@@H](C3)N4)o2)cc1	28.2µM*	-5.0%	-11.8%	u	28.2µM*
Oc1ccccc1CN1CCNc2cnc(-c3ccccc3)cc2C1	u	i	u	i	63.1µM*
COc1cc(OC)cc(C(=O)N2CCCC(n3cc(-c4nc(C5CC5)no4)nn3)C2)c1 (centres undefined)	-7.6%	i	-2.1%	i	-11.9%
COC(=O)CNC(=O)c1nc(-c2cc(Cl)cc(Cl)c2)c2ccccn12	-15.1%	-10.8%	-24.7%	i	35.5µM*
O=C(CN1CCCCCC1)N1CC(Oc2ccc(-c3noc(-c4ccccc4)n3)cc2)C1	u	1.6%	-12.0%	u	u
COc1ccc(-c2ccc(C(=O)Nc3ccccc3F)c(Cl)c2)nn1	-25.6%	x	x	x	u
